According to the OligoGym collection:

Biological target: INPP5F
Experiment: pooled miR-30 sensor sort-seq; sequence = guide strand
Conditions: shRNA
Further: reference of the scale not given here.

Row | Sequence | sensor-assay potency score (higher = more potent)
1 | TTCCTTTTCACTTCTGTCCAGC | -0.59
2 | TTCATTTGAAACTTGATTGGTC | 0.857
3 | TTCGTTTATAGCGCATTCCTGC | -0.611

Biological target: INVS
Experiment: as above
Conditions: shRNA

Row | Sequence | sensor-assay potency score (higher = more potent)
4 | TTATTTTCTATTAATATCTGGC | 0.295
5 | TTCGTGAGAACAACCATAGATT | -0.97
6 | TACTTGAGCATTATTTTCCAGT | -0.382
7 | TTTTATTCACATCTGCTCCTGC | 0.562
8 | TTTAAAAACACTTTAACCGTTT | -0.562
9 | TTGGTCAACTAGATCTACCCTT | 0.547
10 | AACATCAGTAGCATCTACTTGA | 0.641
11 | TAAGACGTTATATTGCAGCTTT | 0.127
12 | TAGAAGAGAATGTCCATCTTGG | 0.67
13 | TTAATATCTGGCAAACATCAGC | -0.861
14 | TTTTAAAAACACTTTAACCGTT | -0.842
15 | TTTGTTTTCTTCCTCTCGCTTT | 0.0611
